# Measurements published in PubChem BioAssay (NCATS).
# Results filed as inconclusive are left out. A number with no mark means an inactive call. Activity calls are given as the source filed them. Calls come from the whole dose curve; as a rule, active = well fitted cell-killing curve with a large enough effect; inconclusive = small, poorly fitted or top-dose-only effect, or effect the other way; inactive = no such curve, though single readings can be large or run the other way.
# Assay: Quantitative High-Throughput drug screen in 47 multiple myeloma cell lines against the NCATS MIPE library collection: OPM1_PLB cell viability assay (AID 1918989); note: nearly all actives have a fitted effect of over 40% in size
# Conditions: CellTiter-Glo, 48 h; series mostly up to 45.8 µM; viability (% of control): at the top concentration
# Source text: PI: Beverly A. Mock Ph.D.
# Laboratory of Cancer Biology and Genetics,
# Center for Cancer Research, National Cancer Institute,
# National Institute of Health, Bethesda, Maryland
# Drug resistance and disease progression are common in multiple myeloma (MM) patients, underscoring the need for new therapeutic combinations. […] We hypothesized that effective combinations would reduce MYC expression and enhance p16 activity. […] These preclinical data identify potentially useful drug combinations for evaluation in drug-resistant MM and reveal potential mechanisms of combined drug sensitivity.
# Described herein is the primary MIPE qHTS used to cherrypick compounds. Validated compounds were then further tested for potential synergistic activiy.
# [1] Peat TJ, Gaikwad SM, Dubois W, Gyabaah-Kessie N, Zhang S, Gorjifard S, Phyo Z, Andres M, Hughitt VK, Simpson RM, Miller MA, Girvin AT, Taylor A, Williams D, D'Antonio N, Zhang Y, Rajagopalan A, Flietner E, Wilson K, Zhang X, Shinn P, Klumpp-Thomas C, McKnight C, Itkin Z, Chen L, Kazandijian D, Zhang J, Michalowski AM, Simmons JK, Keats J, Thomas CJ, Mock BA. Drug combinations identified by high-throughput screening promote cell cycle transition and upregulate Smad pathways in myeloma. Cancer Lett. 2023 Aug 1;568:216284. doi: 10.1016/j.canlet.2023.216284. Epub 2023 Jun 24. PMID: 37356470; PMCID: PMC10408729.
# SEQUENCE No. (e.g., 1, 2, 3, etc.); […] (e.g., Cells, Incubation, Reagent, etc.); VALUE and DESCRIPTION.
# 1; Cells; 5 uL; white, solid bottom 1536-well Greiner assay plate.
# 2; Compounds; 23 nL; Kalypsis pin tool (Wako USA) equipped with a 1536-well pin head to transfer to the assay plates.
# 3; Incubation; 48 hours; 37C incubation.
# 4; Reagent;5uL; CellTiter Glo (Promega).
# 5; Detector; 425V; Luminescence; Viewlux PerkinElmer.
# NOTES (numbers refer to Sequence numbers above)
# 1. The cell-based screening methods employed in this study were like those previously published. Briefly, the corresponding myeloma cell lines were screened in 1,536-well plates with 500 cells, 5-uL per well for inhibition of cell viability (assessed by measuring ATP levels with CellTiterGlo).
# 2. NCATS MIPE 4.0 library of approved and investigational drugs were added using the Kalypsis pin tool. Wells treated with DMSO only for 100% viability and media only for 0% viability were used as controls.
# 3. The assay plates were covered and incubated for 48 hours in a 37C, 5% CO2 incubator with controlled humidity.
# 4. After 48 hours, CellTilter-GloTM luminescent substrate mix (Promega) reagent was added to the assay plate and plates we incubated for 5 min at room temperature.
# 5. Signal was measured as median relative luminescence units on a ViewLux (PerkinElmer) multiplate reader.
# [1] Heske CM, Davis MI, Baumgart JT, Wilson K, Gormally MV, Chen L, Zhang X, Ceribelli M, Duveau DY, Guha R, Ferrer M, Arnaldez FI, Ji J, Tran HL, Zhang Y, Mendoza A, Helman LJ, Thomas CJ. Matrix Screen Identifies Synergistic Combination of PARP Inhibitors and Nicotinamide Phosphoribosyltransferase (NAMPT) Inhibitors in Ewing Sarcoma. Clin Cancer Res. 2017 Dec 1;23(23):7301-7311. doi: 10.1158/1078-0432.CCR-17-1121. Epub 2017 Sep 12. PMID: 28899971; PMCID: PMC6636827.
# Potency is the fitted concentration of half-maximal effect.
SMILES,viability (% of control),Potency
CN1C(=O)C(Cc2c[nH]c3ccccc23)NC1=S (stereo not given),119%,–
O=C(Nc1ccc(OC(F)(F)F)cc1)c1sccc1NCc1ccnc2ccccc12,–,20.9 µM (active)
Cc1ccc(C2=Nc3ccc(Cl)cc3OC2)cc1,–,10.5 µM (active)
CCOc1ccccc1N=Nc1c(C)[nH]n(-c2nc(-c3ccccc3)cs2)c1=O,116%,–
CN(C)N=Nc1nc[nH]c1C(N)=O,–,4.18 µM (active)
CCOC(=O)[C@H](CCc1ccccc1)N[C@@H](C)C(=O)N1CCCC1C(=O)O (stereo not given in full),145%,–
COc1ccc(-c2cc3nccn3c(Nc3ncccc3C(N)=O)n2)cc1OC,–,2.09 µM (active)
Cc1ccc(NC(=O)c2cccc(N(C)C)c2)cc1NC(=O)c1ccc(O)cc1,–,23.5 µM (active)
O=C1C(c2c(O)[nH]c3ccccc23)=Nc2ccccc21,153%,–
O=C(Nc1cccc(C(F)(F)F)c1)Nc1cc(S(=O)(=O)NC2CC2)ccc1-c1ccsc1,–,26.4 µM (active)
CCC[C@H](N[C@@H](C)C(=O)N1[C@@H]2CCCC[C@H]2C[C@H]1C(=O)O)C(=O)OCC,117%,–
Cc1cc2nc3c(=O)[nH]c(=O)nc-3n(CC(O)C(O)C(O)CO)c2cc1C (stereo not given),–,18.7 µM (active)
COc1cc2ncn(-c3cc(OCc4ccccc4S(C)(=O)=O)c(C#N)s3)c2cc1OC,121%,–
CC(C)CN(C[C@H](O)[C@H](Cc1ccccc1)NC(=O)O[C@H]1CCOC1)S(=O)(=O)c1ccc(N)cc1,–,26.4 µM (active)
COc1ccc(-c2ccc3ncc4c(c3c2)n(-c2ccc(N3CCNCC3)c(C(F)(F)F)c2)c(=O)n4C)cn1,2.03%,–
C[C@@H]1[C@H](C)CC[C@]2(C(=O)O)CC[C@]3(C)C(=CC[C@@H]4[C@@]5(C)CC[C@H](O)C(C)(C)[C@H]5CC[C@]43C)[C@@H]12,122% [at 92.2 µM],–
O=C(O)c1ccc(O)c2ncc(N3CCOCC3)cc12,136%,–
CC(=O)Nc1cccc(-n2c(=O)n(C3CC3)c(=O)c3c(Nc4ccc(I)cc4F)n(C)c(=O)c(C)c32)c1,–,0.296 µM (active)
O=C(Nc1ccccc1)Nc1ccc(-c2ccc(C(=O)[C@H]3CCC[C@H]3C(=O)O)cc2)cc1,139%,–
CC(C)(C)c1nc(-c2cccc(NS(=O)(=O)c3c(F)cccc3F)c2F)c(-c2ccnc(N)n2)s1,–,18.7 µM (active)

SMILES,viability (% of control),Potency
COc1ccc(CCC(=O)Nc2nc3ccc(Cl)cc3s2)cc1OC,122%,–
CN[C@@H]1[C@@H](O)[C@@H](O[C@@H]2[C@@H](O)[C@H](O[C@H]3O[C@H](CN)[C@@H](O)[C@H](O)[C@@H]3O)[C@@H](N)C[C@@H]2NC(=O)[C@@H](O)CN)OC[C@]1(C)O,126%,–
CS(=O)(=O)c1ccc(C2=C(c3ccccc3)C(=O)OC2)cc1,115%,–
CC(=O)NCCC(=O)N[C@@H](CCC(N)=O)C(=O)N[C@@H](CO)C(=O)N[C@@H](CCC(N)=O)C(=O)N[C@@H](CCC(N)=O)C(=O)N[C@H](C(=O)N[C@@H](Cc1ccccc1)C(=O)N[C@]1(C)CCCCCCC=CCCC[C@@](C)(C(=O)N[C@@H](CCC(N)=O)C(=O)N[C@@H](CC(N)=O)C(N)=O)NC(=O)[C@H](CC(C)C)NC(=O)[C@H](CC(C)C)NC(=O)[C@@H](CCCNC(=N)N)NC(=O)[C@H](Cc2c[nH]c3ccccc23)NC(=O)[C@H](CC(C)C)NC(=O)[C@H](CC(N)=O)NC1=O)[C@H](C)O,–,26.4 µM (active)
CNC(=O)c1ccc2c(C(=Nc3cccc(CN(C)C)c3)c3ccccc3)c(O)[nH]c2c1,–,18.7 µM (active)
O=S(=O)(NCCNCC=Cc1ccc(Br)cc1)c1cccc2cnccc12,–,8.33 µM (active)
CC1(COc2ccc3c(c2)ncn3-c2ccc3cccc(N4CCC(N)CC4)c3n2)COC1,–,0.0235 µM (active)
CCNC(=O)Nc1ccc(Oc2ncnc(N)c2C=NOC)cc1Cl,109%,–
OC[C@H]1O[C@@H](OCCc2ccc(O)cc2)[C@H](O)[C@@H](O)[C@H]1O,–,29.6 µM (active)
COc1cc(CNC(=O)CCCCC=CC(C)C)ccc1O,112%,–
O=C1C(CCC(O)c2ccc(F)cc2)C(c2ccc(O)cc2)N1c1ccc(F)cc1 (stereo not given),94.8%,–
CN(C)CC[C@H](CSc1ccccc1)Nc1ccc(S(=O)(=O)NC(=O)c2ccc(N3CCN(Cc4ccccc4-c4ccc(Cl)cc4)CC3)cc2)cc1[N+](=O)[O-],–,10.5 µM (active)
Cc1cccc2c1CC[C@H](CN1CCC(c3c(Cl)cccc3Cl)CC1)C[C@@H]2O,–,18.7 µM (active)
C#CCN(C)CC1=Cc2ccccc2Oc2ccccc21,94%,–
C=CC[N+]1([C@H]2C[C@H]3[C@@H]4CC[C@H]5C[C@H](O)[C@@H](N6CCOCC6)C[C@]5(C)[C@@H]4CC[C@]3(C)[C@H]2OC(C)=O)CCCC1,158%,–
Cc1ccc(S(=O)(=O)OCC(=O)Nc2ccc(C(=O)O)c(O)c2)cc1,105%,–
COc1cc2ncnc(Nc3cc(Br)c(O)c(Br)c3)c2cc1OC,–,2.35 µM (active)
OC1CCC(Nc2ncc3nc(Nc4c(F)cc(F)cc4F)n([C@@H]4CCOC4)c3n2)CC1 (stereo not given in full),–,20.9 µM (active)
CNc1nc(Nc2ccc(C(=O)N3CCOCC3)cc2OC)ncc1Cl,105%,–
Cc1ccccc1-n1c(Cn2nc(-c3cccc(O)c3)c3c(N)ncnc32)nc2cccc(C)c2c1=O,–,2.35 µM (active)
